In ChEMBL document CHEMBL3988442, “University of Dundee, Small-Polar-MMV Screening Library” (2021):
The whole screen tested about 48,000 compounds, of which about 13,000 (27%) showed an effect of 50% or more. Some of the results follow.

Each compound was assayed on Wolbachia pipientis (assay: Anti-Wolbachia Cell-Based Screen). Conditions: 5 µM.
Assay type: functional
Design: scale not given: in the data most compounds retested in dose-response had high values

Structure (SMILES) | Percent Effect [%]
COc1cccc(Cn2c(C3CCNCC3)cc3cccnc32)c1.Cl | 140.1
CN(C)S(=O)(=O)c1csc(C(=O)N2CCC(C(N)=O)CC2)c1 | 3.976
O=C(NCc1nnc2n1CCCCC2)N(CC1CCOC1)C1CC1 (centres undefined) | 99.15
Cn1cc(CN2C[C@H]3CCC[C@@H](CNc4nccn4C)[C@H]3C2)cn1.O=C(O)C(F)(F)F | -10.56
CN(Cc1ccsc1)C(=O)CN1CCc2c(ncn2C)C1 | -3.155
Nc1ccc(C(=O)N2C[C@@H]3CC[C@H](C2)N(Cc2ccccc2)C3)cn1 | 108.6
Cl.Cl.Cn1cc(C(=O)NCc2cncc3c2CCN(c2ccccn2)C3)cn1 | 91.67
CCn1cc(C(=O)N(C)Cc2c(F)cccc2Cl)cn1 | 10.91
CCCC(=O)N1Cc2ccccc2CC2(CCN(C)C2)C1 (centres undefined) | 117.7
Cc1ccc(C(=O)N2Cc3c(CN4CCCCC4)nn(C)c3C2)cc1C.O=C(O)C(F)(F)F | -1.924
O=C(O)C(F)(F)F.O=C(O)C(F)(F)F.c1ccc(OCc2n[nH]c3c2CN(CC2CC2)C3)nc1 | 5.634
COCCOc1ccc(NC(=O)N(CCO)C2CC2)cn1 | -3.493
CCc1cc(NC(CCO)c2ccc(OC)cc2)n2nccc2n1 (centres undefined) | 6.902
O=C([C@H]1CCCO1)N1CCc2ncnc(C3CC3)c2CC1 | 109.2
COc1cc(C)cc(C(C(=O)O)N(C)Cc2cnn(C)c2)c1OC (centres undefined) | -13.95
Cc1noc(-c2ccc(N(C)Cc3ccncn3)nc2)n1 | -29.65
CN(CCN1CCCCCC1)C(=O)c1cc(CN2CCC(O)CC2)on1 | -8.784
Cc1ccc(C(=O)NCCCN(C)S(C)(=O)=O)c(=O)[nH]1 | -1.59
Cn1c(C2CCCN2C(=O)CN2CSCC2=O)nc2ccccc21 (centres undefined) | -5.788
Cc1nc(C)c(CN2CCOC(CN(C)c3cccnn3)C2)s1 (centres undefined) | -0.1768
CCC(CC)c1cc(CNC(=O)N2CCCC(C(=O)NC)C2)on1 (centres undefined) | -0.3036
CCOC(=O)C1CN(CC2CC2)Cc2ncn(CC)c21.O=C(O)C(F)(F)F (centres undefined) | 1.772

Structure (SMILES) | Percent Effect [%]
Cn1cc(CN2C[C@@H](N3CCCC3=O)[C@H]3OCCC[C@H]32)cn1 | 16.86
Clc1ccc(CN2CCN(Cn3nccc3-c3cccnc3)CC2)s1 | 6.087
O=c1[nH]c2c(c(=O)n1C1CCCCC1)CCC2Nc1ccccc1 (centres undefined) | -8.343
CN(Cc1ccco1)C[C@H]1OC[C@@H]2CCN(Cc3ccncc3)C[C@@H]21.O=C(O)C(F)(F)F.O=C(O)C(F)(F)F.O=C(O)C(F)(F)F | -1.908
CN(C)C(=O)N1C[C@@H]2CC[C@H](C1)N(Cc1nnc(C3CC3)o1)C2 | 98.65
COCC(=O)N1CC[C@]2(O)CCN(Cc3ccsc3)C[C@@H]2C1 | 113.5
CC(C)(C)C(=O)NCCn1ccc(-c2ccccn2)n1 | 67.15
CCc1nc(CN2CCCN(C(=O)c3c(C)noc3C)CC2)cs1 | -12.93
Cc1cc(CN2CCN(CC(=O)NC3(C#N)CCCCC3)CC2)on1 | 3.175
O=C1CCC2(CCOC2)CN1CCCOc1cccnc1 (centres undefined) | 36.56
COc1ccccc1OCC(=O)n1ncc(C#N)c1N | -0.431
O=C(c1ccncn1)N1CCO[C@H]2[C@@H](OCc3cccnc3)CC[C@@H]21 | -20.63
COc1ccc(CN[C@@H]2CO[C@H](CNC(=O)NC(C)C)[C@H]2O)cc1 | 1.543
CN(C)S(=O)(=O)N1CC[C@]2(O)CCN(c3cc(C#N)ccn3)C[C@@H]2C1 | -4.757
Cc1ccc(S(=O)(=O)Cc2nsc(N(C)C)n2)c(C)c1 | -1.61
Cc1cccc(CN2C[C@@H]3CC[C@H](C2)N(Cc2c(C)noc2C)C3=O)n1 | -29.28
CN(Cc1ccc(Br)s1)Cn1nc(-c2ccc(F)cc2)oc1=O | 11.33
O=C(Cc1ccsc1)NCCc1ccoc1 | -2.885
Cc1ccc(NC(=O)NC(C)c2nc[nH]n2)cc1Cl (centres undefined) | -5.292
Cc1noc(C2CCC3(CCN(C(=O)c4ccnnc4)CC3)O2)n1 (centres undefined) | 98.77
Cc1nnc2n1CCN(C(=O)CN1C(=O)CCOc3ccccc31)C2 | -10.74
CO[C@H]1COCCN(C(=O)c2ccc(C(F)(F)F)cc2)C1 | -0.5949

Structure (SMILES) | Percent Effect [%]
Cc1ccc(CNC(=O)c2nc3c(o2)CN(C(=O)c2cccnc2)C3)o1.O=C(O)C(F)(F)F | -4.272
CCCNC(=O)C1CCN(CC2(O)CCC(C)CC2)CC1 (centres undefined) | -9.033
Cn1cc(N2CC3(CCN(CC4CCOCC4)CC3)OCC2=O)cn1.O=C(O)C(F)(F)F | -12.75
Cc1noc(C)c1CNC(=O)N1CCC(CO)CC1 | -12.65
CCS(=O)(=O)N1CCN(C(C)c2ncc(-c3ccccc3)o2)CC1 (centres undefined) | 106.9
COCCNC(=O)c1ccc(NCc2csc(C)n2)cc1Cl | 103.1
Cc1cccc(C(=O)N2CC[C@@H]3[C@H]2CCC(=O)N3c2ccccc2)n1.O=C(O)C(F)(F)F | -24.35
CCCC(=O)N1CCC2(CC1)CN(Cc1cccc(C)n1)C(=O)CO2 | 88.89
CC(Cn1cccn1)C(=O)N1CCC(Nc2cccnn2)CC1 (centres undefined) | -6.529
O=C(O)C(F)(F)F.O=S(=O)(NC1CCC12CCN(CC1CC1)CC2)c1ccccc1 (centres undefined) | 2.266
CC1CN(C(=O)c2nccnc2N)c2ccc(F)cc2O1 (centres undefined) | -7.593
Cc1ccc(S(=O)(=O)N2CCC(Oc3cccnn3)CC2)c(C)c1 | -2.974
Cn1ccc(C(=O)N2CCCCC23CC(=O)N(Cc2ccccc2)C3)n1 (centres undefined) | -1.004
O=C(Nc1ccccc1)C1=NOC2(CCCN(C(=O)N3CCCC3)C2)C1 (centres undefined) | 131.1
Cc1nc(CNC(=O)NCc2ccc(OCC3CC3)nc2)cs1 | -6.746
CS(=O)(=O)C1CCN(S(=O)(=O)c2ccc(F)c(F)c2)CC1 | 110.6
O=C(O)C(F)(F)F.O=S(=O)(c1cccs1)N1Cc2nc(CN3CCCCC3)oc2C1 | 109.1
COc1ncc(CN2C[C@@H]3C[C@@H](O)CN3C[C@@H]2Cc2ccccc2)cn1 | 106.8
Cn1c(CN2CCOC(c3nc(C(C)(C)C)n[nH]3)C2)nnc1C1CC1 (centres undefined) | 2.258
CC(NC(=O)NCCCN(C)S(C)(=O)=O)c1cccc(Cl)c1 (centres undefined) | -5.228
CCn1ncc2c1CCCC2NCc1cccc2c1OCCO2 (centres undefined) | 5.32
Cl.OC[C@H]1CC[C@]2(CC1)CN(Cc1ccccn1)Cc1ccccc1O2 | -8.81

Structure (SMILES) | Percent Effect [%]
CC1CCN(S(=O)(=O)NCc2ccccc2Cn2cncn2)CC1 | 5.954
CCC[C@H]1CN(Cc2cc(C)no2)C[C@@H]1NC(=O)C1(COC)CCC1 | -6.466
COc1ccc(C(=O)N2CC(=O)N(Cc3cccs3)CC(O)C2)cc1 (centres undefined) | 106.6
CC1(C)OCC2(CO1)CN(C(=O)c1ccccc1Br)C2 | -7.61
CCOC1CC2(CCN(c3cnccn3)CC2)c2ccccc21 (centres undefined) | 15.96
CCCNC(=O)COc1ccc(C)cn1 | 4.173
COCCCn1c(CN2CCCC(O)C2)cnc1S(=O)(=O)C1CCCC1 (centres undefined) | -2.252
CC(c1ccco1)N(C(=O)Cn1nc2n(c1=O)CCCCC2)C1CC1 (centres undefined) | 105.1
CCc1noc(C(C)N2CCC(N3CCCC3)CC2)n1 (centres undefined) | -6.719
O=C(CCc1ccc(-n2cnnn2)cc1)Nc1nncs1 | 117.3
CCCC(O)CN1CCC(=O)N(CCOC)Cc2ccccc21 (centres undefined) | 121.9
Cc1ncc(C(=O)N2CCC(N3CCc4ccccc4C3)CC2)c(O)n1 | -7.9
Cc1cc(NC(=O)NCc2ccc(C)s2)no1 | 3.366
COCC(=O)N1CCCC1c1cccc(C)c1C (centres undefined) | 4.955
CC(C)(C)c1ncc(CNCC2CCCN2c2cccnn2)s1 (centres undefined) | 130.1
Cn1cc(CNCCn2cccn2)c(-c2cccnc2)n1 | 3.416
CC(C)NC(=O)N1CCN(CC2CC2)CC2(CC(=O)N(C)C2)C1.O=C(O)C(F)(F)F (centres undefined) | 10.52
CNC(=O)N1C[C@H]2C[C@H](C(=O)Nc3ccccc3)[C@@H](C1)O2 | -3.507
CSc1ccsc1C(=O)NC(C)c1ccc2c(c1)CCC(=O)N2 (centres undefined) | -17.83
O=C(O)C(F)(F)F.O=C(O)C(F)(F)F.O=C(O)C(F)(F)F.c1cncc(CN2CCC3(CC2)CC(c2cccnc2)CO3)c1 (centres undefined) | 108.2
CCc1cc(O)nc(C2CCCN2C(=O)c2cc(CC)on2)n1 (centres undefined) | 115.4
CN(Cc1cccc(F)c1)C(=O)CN1CCCC1CCc1ccccc1 (centres undefined) | -6.226

Structure (SMILES) | Percent Effect [%]
COC(=O)C(C)CN(Cc1ccccc1)C(=O)CN1CCCNC1=O (centres undefined) | -9.826
CCc1nc2n(n1)CCCC2NC(=O)Nc1ccc(F)cc1C#N (centres undefined) | -29.22
CNC(=O)[C@@H]1C[C@@H](NC(=O)Cc2nonc2C)CN1Cc1sccc1C | 27.67
Cc1occc1C(=O)N1C[C@H](Oc2ccccn2)[C@H]2OCCC[C@H]21.O=C(O)C(F)(F)F | -5.077
Cc1c2ncn(CC(=O)N(C)C)c(=O)c2nn1C | -2.054
Cc1ncnc(N2CCN(C(=O)C3CC4(CCNCC4)CN3)CC2)c1C (centres undefined) | -0.6445
CCC(=O)NCCc1cc(N2CCN(C(C)=O)CC2)nc(C2CC2)n1 | -11.66
Cc1cc(C(=O)NCCN2CCCC(C)C2)nn1C(C)(C)C (centres undefined) | 95.43
N#CCCCN1CCCC1Cc1ccccc1 (centres undefined) | -5.887
CCc1cn[nH]c1C1CCN(C(=O)c2cccc(O)c2C)CC1 | -3.715
O=C(COCCOc1ccccc1)N1CCCC(n2ccnc2)C1 (centres undefined) | 75.36
Cc1ccsc1C(=O)N1CCC2(CC(C(=O)N(C)C(C)C)=NO2)C1 (centres undefined) | 115.3
Cc1nsc(NC(=O)N2CCc3sccc3C2)n1 | 105.8
CN(C)CCN1C[C@@H]2CN(S(=O)(=O)c3ccccc3)C[C@@H]2C1=O.O=C(O)C(F)(F)F | 104.5
N[C@H]1CN(C(=O)CCc2ccccn2)C[C@@H]1c1ccccc1 | 8.322
COc1cc(NC(=O)NCc2cc(C)oc2C)cc(OC)c1 | -2.456
COc1ccccc1OCCC(=O)NCc1ncc(C)c(OC)c1C | -4.89
COCc1cccc(CNc2cnn(C(C)(C)C)c(=O)c2Cl)c1 | -38.78
CCS(=O)(=O)N1CCc2nnc(CN(C)C(C)C)n2CC1 | -16.92
O=C(O)c1ccc2c(c1)C1(CCCCC1)CN2C(=O)c1cccc(F)c1 | -4.529
O=C(NC1CC1)N1CCC2(CC1)C(=O)NCCN2Cc1ccccc1.O=C(O)C(F)(F)F | -18.73
